Source: PubChem
MazF activator = increases E. coli MazEF RNase cleavage of RNA; P0AE70; FAM/BHQ RNA-DNA oligo cleavage fluorescence, 5 h; activation, % at 20 µM; 350,000 compounds, 0.32% hits; in the data active = activation above about 50%
Target sequence (P0AE70 whole entry, looked up): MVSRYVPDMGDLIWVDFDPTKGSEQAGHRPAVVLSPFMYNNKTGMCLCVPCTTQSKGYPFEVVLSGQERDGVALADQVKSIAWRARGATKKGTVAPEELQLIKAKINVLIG
Yp Topo-I inh = inhibitors of Yersinia pestis topoisomerase I; Y. pestis Topo-I cleavage product accumulation, plate reader; activity, % at 10 µM; 360,000 compounds, 0.064% hits; AID 504884; in the data active = activity above about 50%, passing the limit was not always enough
CCHF vOTU inh-1 = blocks the CCHF virus ovarian tumor domain protease. CCHFV vOTU protease, Pep-AMC fluorescence. inhibition, % at 11.5 µM. 370,000 compounds, 0.55% hits. AID 651958; note: 0% = vehicle wells with enzyme and 100% = no enzyme wells
DUSP3 inh = blocks human VHR1 dual specificity phosphatase. P51452. inhibition, % at 13.3 µM. AID 1654. 290,000 compounds, 0.52% hits. recombinant VHR phosphatase, pNPP absorbance; in the data active = inhibition above about 50%
Target sequence (P51452 whole entry, looked up): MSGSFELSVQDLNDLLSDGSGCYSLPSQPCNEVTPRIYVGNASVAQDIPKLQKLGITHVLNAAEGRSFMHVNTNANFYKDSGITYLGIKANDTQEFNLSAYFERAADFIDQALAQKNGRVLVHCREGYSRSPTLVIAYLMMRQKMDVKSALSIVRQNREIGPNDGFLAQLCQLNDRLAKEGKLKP
BH1578 lux ind = induces V. cholerae light production without autoinducers; V. cholerae BH1578 lux reporter, luminescence, 6 h; activation, % at 18.7 µM; 350,000 compounds, 0.16% hits; AID 588436; in the data active = activation mostly above about 9.7%, no sharp cut-off
PrPC TRFRET = cell surface PrPC inhibition, primary TR-FRET screen; P04156; TR-FRET read-out; inhibition, % at 13.8 µM; 370,000 compounds, 0.43% hits; in the data active = inhibition above about 24%; note: 0% = median of the test wells and 100% = reference compound wells
CCHF vOTU inh-2 = CCHFV vOTU protease inhibition, confirmation | shares compounds with CCHF vOTU inh-1 | Recombinant CCHFV vOTU, Pep-AMC fluorescence | inhibition, % at 11.5 µM | 1,900 compounds, 17% hits | AID 686976
Active calls of the source: *; i = inactive; nt = no result shown. Rows were chosen to be rich in hits. Some 1.8% of all compounds tested hit in one or more screens of this group. Cut-off read from the data, not from the text of the source, unless noted: active = inhibition above about 30%; inactive = the rest.

SMILES	MazF activator	Yp Topo-I inh	CCHF vOTU inh-1	DUSP3 inh	BH1578 lux ind	PrPC TRFRET	CCHF vOTU inh-2
COC(=O)[C@]12C[C@H](CC(=O)N3CCOCC3)C(=O)N(Cc3ccccc3)C1=C[C@H](C1CCCC1)O[C@@H]2C	nt	nt	15.3	nt	nt	1.8	nt
O=C1c2ccccc2-c2onc3ccc(N4CCCC4)c1c23	-504.0	-2.2	15.2	7.8	0.5	-97.0	nt
Cc1ccc(NC2=C(N3CCOCC3)C(=O)c3ccccc3C2=O)cc1	8.4	14.2	108.2*	-7.9	i	-15.1	101.1*
O=C1NC(Cc2ccc(O)cc2)c2nc3cc(F)c(F)cc3c(=O)n2-c2cc3ccccc3cc21 (centres undefined)	-23.1	7.7	29.9*	nt	-0.4	0.5	-17.3
Cc1cccc2c1[nH]c1nc(N/N=C\c3ccco3)nnc12	nt	nt	37.5*	3.6	nt	-16.2	1.0
O=C(OCCN1CCN(c2ncc(C(F)(F)F)cc2Cl)CC1)c1ccc(Cl)cc1	-14.0	16.0	-5.0	-10.9	nt	2.2	nt
COc1cccc(-c2ncn(CCc3ccccc3OC)c2CC(C)C)c1	nt	nt	21.6	nt	nt	10.2	nt
CN(C)S(=O)(=O)N1CCCN(S(=O)(=O)N(C)C)CC1	-5.4	5.0	44.0*	0.2	-0.3	-0.6	-10.1
Cc1cc(SCC(=O)c2cccs2)nc2c(C)cccc12	-11.0	3.2	-11.7	37.9	i	-5.5	nt
CN(C)NC(=S)Nc1ccc2nc(-c3ccccn3)c(-c3ccccn3)nc2c1	-20.6	-0.8	-1.9	7.2	-2.1	-12.2	nt
Nc1c2c(=O)[nH]c(O)cc2nn1-c1ccccc1	-0.8	5.0	62.8*	nt	-5.0	-8.2	-11.1
Cc1cc(-c2n[nH]c(=S)n2N=Cc2ccc(OCc3ccccc3)cc2)n[nH]1	nt	nt	5.7	nt	nt	3.6	nt
Cc1nc(N2CCOCC2)nc(N2CCCC2)c1[N+](=O)[O-]	-1.3	5.8	4.3	-7.0	-0.2	-0.7	nt
N#C/C(=C\c1ccc(N2CCOCC2)cc1)c1ccccc1	-11.4	-8.0	6.4	-6.9	-0.3	0.9	nt
O=C(CNc1ccc(Br)cc1)c1ccccc1	-1.0	10.1	-6.0	15.7	i	7.3	nt
O=C(Oc1ccc2c(c1)OCC2=O)c1ccccc1	6.6	6.0	-3.0	-0.2	i	-2.7	nt
Cc1ccccc1Cn1cc(NC(=O)c2cc(-c3cccs3)on2)cn1	-45.0	-4.2	1.5	9.7	2.2	13.7	nt
Cc1nc(SCc2ccc(C(=O)O)cc2)c2c(C)c(C)sc2n1	1.3	-11.6	-0.7	36.4	0.4	7.6	nt
O=C1C(O)=C(O)C(=O)c2ccccc21	1.9	-9.2	104.6*	nt	-0.3	-9.3	60.0*
COCC(=O)Nc1cc(C)cn(Cc2cccc(C(F)(F)F)c2)c1=O	7.0	-1.5	6.4	-3.2	i	-10.4	nt
NS(=O)(=O)c1ccc(NC(=O)COC(=O)c2ccc([N+](=O)[O-])s2)cc1	11.4	-6.6	73.8*	13.6	-0.4	-20.1	62.7*
CC(=O)Nc1ccc(S(=O)(=O)NC2=C(N3CCN(c4ccc(F)cc4)CC3)C(=O)c3ccccc3C2=O)cc1	0.4	10.3	76.9*	28.6	-1.6	-46.6	69.1*
Cc1ccc(OCc2cc(C(=O)N3CCC(C(O)C(C)C)CC3)no2)cc1C (centres undefined)	4.1	25.5	33.3*	-14.6	i	12.3	-9.3
CC(C)(C)c1ccc(S(=O)(=O)NCc2ccc(C(=O)N3CCCC3)cc2)cc1	8.3	21.6	2.4	14.0	-0.2	1.4	nt
Cc1nc(N2CCOCC2)nc(N2CCCCC2)c1[N+](=O)[O-]	0.5	0.2	43.7*	-4.1	-0.2	3.9	-9.0
SMILES	MazF activator	Yp Topo-I inh	CCHF vOTU inh-1	DUSP3 inh	BH1578 lux ind	PrPC TRFRET	CCHF vOTU inh-2
COc1ccc(NC(=S)Nc2ccc3nsnc3c2)cc1	-20.0	2.5	117.8*	13.3	-0.3	-1.9	99.6*
CS(=O)(=O)N(CC(=O)Nc1cccc(Br)c1)Cc1ccccc1	1.6	4.8	-5.7	27.2	i	-5.8	nt
COc1cc2c(cc1OC)[C@@H](NC(=O)CCC1CCCCC1)[C@H](O)C2	0.8	-1.0	-3.6	nt	i	-3.0	nt
Cc1ccc2c(c1C)-c1c(ccc(C)c1C)C(=O)C2=O	11.8	6.1	75.4*	nt	-5.6	1.8	72.2*
Cc1cnc(C=NNC(N)=S)c2cccc(N)c12	3.3	-16.0	44.6*	nt	i	-2.0	73.2*
CC(=O)N1CCN(C2=Nc3ccccc3Sc3ccccc32)CC1	nt	nt	0.5	nt	nt	23.8	nt
CCOC(=O)C1=C(COC(=O)c2ccccc2OC(F)F)NC(=O)NC1C (centres undefined)	7.5	-2.7	-7.0	nt	i	5.5	nt
O=C(COC(=O)c1ccc([N+](=O)[O-])s1)NCCc1ccccc1	0.2	-8.7	nt	nt	i	nt	nt
O=S(=O)(Nc1nc(-c2ccccc2)cs1)c1cccc(C(F)(F)F)c1	1.9	2.6	32.5*	25.9	i	0.9	11.7
CCCCOCC1CN(CCCC)S(=O)(=O)c2c(cccc2N(C)S(=O)(=O)c2ccc(C)cc2)O1 (centres undefined)	nt	nt	32.2*	nt	nt	2.2	-1.5
COc1ccc(S(=O)(=O)N2c3ccc(F)cc3CCC2C)cc1 (centres undefined)	-6.4	-6.3	-3.4	nt	-0.3	14.6	nt
CC(C)N(Cc1ccccc1)C(=O)CN1C(=O)NC2(CCCCCC2)C1=O	1.8	5.4	-7.5	nt	0.5	-3.6	nt
CCCN1C(=O)/C(=C/c2ccc(N3CCCC3)c(C)c2)NC1=S	-15.8	-1.9	0.8	-2.4	0.4	-6.8	nt
CCn1c(SCC(=O)NNC(=O)Cc2ccccc2)nnc1-c1ccccc1	4.1	5.2	-8.0	30.2	0.4	4.3	nt
COC(=O)c1ccc(OCC(=O)Nc2ccsc2C(=O)OC)cc1	-31.6	-1.8	2.6	25.7	-0.3	5.8	nt
CCc1nnc(N/N=C\c2ccc(OC(C)=O)c(OC)c2)n1N	5.6	2.7	66.4*	-5.7	-1.5	-7.6	-6.3
Cc1cc(F)ccc1C(O)c1ncc(-c2cccc(OCc3ccccc3)c2)[nH]1 (centres undefined)	nt	3.1	12.5	nt	i	-0.8	nt
CN(CCc1ccccc1)C(=O)c1cc(COc2cccc(C(F)(F)F)c2)on1	-1.6	28.7	30.0*	-12.9	-0.6	-6.5	13.4
CCOc1ncccc1C(=O)Nc1cc(S(=O)(=O)N2CCOCC2)ccc1OCC(F)(F)F	-3.4	4.2	55.2*	nt	3.2	-4.5	1.5
Cc1cccc(NC(=S)NCCc2c[nH]c3ccccc23)c1	1.3	-7.4	-6.5	-1.6	-0.3	1.6	nt
CC(C)C1OC(CCc2ccccc2)Cc2[nH][nH]c(=O)c21 (centres undefined)	nt	nt	32.8*	nt	nt	3.9	6.3
CCc1nn(CCCC(=O)NCc2ccccc2Br)c(=O)c2cc3occc3n12	-1.5	-3.4	47.3*	0.4	-12.4	7.5	-4.0
CN1N=C(N)c2cn(C3OC(COP(=O)(O)O)C(O)C3O)c3ncnc1c23 (centres undefined)	0.7	9.1	32.0*	nt	50.0*	2.5	4.0
